Bioassay records: PubChem, ICCB-Longwood Screening Facility, Harvard Medical School
Only a selection was taken, and hits are over-represented in it overall.
Anaer choline gr = choline-fed anaerobic bacterial growth inhibition. Gram-negative bacterium anaerobic choline minimal medium, absorbance growth; hits give low values. 55,000 tested, 0.2% active. calls only; call rule not given here
* marks the source's active call; other numbers are inactive results.

O=C(Nc1nccs1)c1cccn(Cc2ccccc2Cl)c1=O was read as Anaer choline gr inactive.
`CCCCCCCCCCCCCCCCOC[C@@H](COP(=O)([O-])OCC[N+](C)(C)C)OC(C)=O` gave Anaer choline gr active.
CN1C2CCC1CC(OC(c1ccc(F)cc1)c1ccc(F)cc1)C2 (configuration not stated) was read as Anaer choline gr active.
C=C/C=C\CC1=C[C@@H](OC(=O)[C@@H]2[C@@H](C=C(C)C)C2(C)C)CC1=O was read as Anaer choline gr inactive.
Screening C=CCN1CC[C@]23c4c5ccc(O)c4O[C@H]2C(=O)CC[C@@]3(O)C1C5 returned Anaer choline gr inactive.
COc1ccc(NC(=O)c2cccn(Cc3cccc(F)c3)c2=O)cc1OC was read as Anaer choline gr inactive.
COc1ccc2c(c1)C1(CCN(S(=O)(=O)c3ccc(C)cc3)C1)C(=O)N2C (configuration not stated) was read as Anaer choline gr inactive.
`Cc1[nH]nc2c1C(c1cc(F)ccc1F)SCC(=O)N2` (configuration not stated) gave Anaer choline gr inactive.
Screening COc1cccc(C2N3CCCN23)c1OC (configuration not stated) returned Anaer choline gr inactive.
Screening CN1[C@@H]2CC[C@H]1CC(OC1c3ccccc3CCc3ccccc31)C2 (some centres not stated) returned Anaer choline gr inactive.
